KDM5B inh – KDM5B demethylase inhibition; 2.6% of 220,000 active; AID 1347165; Potency, µM (highest dose often 57.7 µM), actives largely listed as inhibitors; Q9UGL1; KDM5B demethylase, FDH-coupled NADH fluorescence (FDH is formaldehyde dehydrogenase); active = well fitted inhibition curve with a large enough effect; note: nearly all actives have a fitted effect of over 70% in size
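Inhibition is measured as reduced NADH fluorescence generation from FDH coupling to formaldehyde release. Truncated KDM5BΔAP at 200 nM final acts on H3K4me3 peptide (12.5 µM in substrate mix) in pH 7.5 HEPES buffer with Tween-20, 30 min, room temperature.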
Numbers stand for hits; 0 = inactive. The entries come from a sample that favours hits as a whole.

SMILES	KDM5B inh
COc1ccc(C(=O)Oc2ccc(C)cc2)cc1	0
CCCN(CC1CCOC1)C(=O)Nc1cc(Cl)ccc1C (stereo not given)	0
O=C(NCCc1ccncc1)C1CN(C(=O)Cc2ccc(Cl)cc2)CC12CCOCC2 (stereo not given)	0
CCN(CC)CCNC(=O)CNC(=O)c1nn(-c2ccc(OC)cc2)c(=O)c2ccccc12	0
Cc1ccc(C(=O)NC2CCN(c3cnn(CC4CC4)c(=O)c3)CC2)cc1C	0
CC1(COc2cccnc2)COc2ccc(C(=O)NCc3cnccn3)cc2N1 (stereo not given)	0
CNC(=O)N1CCC(Oc2ncccc2C(=O)N(C)C)C1 (stereo not given)	0
CC(C)NC(=O)c1ccc2c(c1)N(C(=O)c1ccc(F)cc1)CC2	0
Cc1noc(C)c1CCC(=O)N1CCOC(Cc2cccc(F)c2)C1 (stereo not given)	0
CCn1cc(S(=O)(=O)NCC2CNCCOC2)cn1 (stereo not given)	0
Cc1noc(C)c1CC(=O)N[C@@H]1CN(Cc2cccnc2)C[C@H]1CN(C)C	0
O=C(Nc1ccc2c(c1)CCC2)c1cccc(Br)c1	0
COc1cc2c(cc1OC)C(C[C@H]1CN(C(=O)Nc3cccc(Cl)c3)CC[C@H]1CC(=O)O)=NCC2	32µM
COc1cc(CNC(=O)c2cc(C3CC3)nc3onc(C)c23)cc(OC)c1OC	0
CCCOc1cccc(C(=O)N2CCN(C(=O)C3CCCO3)CC2)c1 (stereo not given)	0
Cc1cc(F)cc(CN2CCc3nc(C(=O)Nc4ccccc4)oc3CC2)c1	28µM
O=C(Nc1ccc(C(F)(F)F)cc1)N1CCC(n2cnnc2C2CC2)C1 (stereo not given)	0
Cc1ccc(C)c(C(=O)N2[C@@H]3CC[C@H]2CC(NC(=O)c2cnc(C)cn2)C3)c1 (stereo not given in full)	0
CCCCn1c(CN2CCCCC2CC)nc2c1c(=O)n(C)c(=O)n2C (stereo not given)	0
O=C(O)Cn1ccc2cc(OCc3cccc(-c4ccc(F)c(Cl)c4)c3)cnc21	40µM
Cc1ccc(C(=O)NCc2cccnc2N(C)C2CCCCC2)cn1	0
CN(CCOc1ccc(C#N)cc1)C1CCCc2ccccc21 (stereo not given)	0
O=C(NCc1coc(-c2cccs2)n1)C1(c2ccc(Cl)cc2)CC1	0
O=C(NC1CC(=O)N(c2ccc(Cl)cc2)C1)c1ccc(S(=O)(=O)N2CCOCC2)cc1 (stereo not given)	0
CC1CC1C(=O)Nc1ccc(SC2CCCC2)cc1 (stereo not given)	0
SMILES	KDM5B inh
Cc1cc(Nc2ccccc2)c2c([N+](=O)[O-])c(C)cc(C)c2n1	0
CCN1CC2(CCN(C(=O)c3ccc(NS(=O)(=O)CC)cc3)CC2)CC1=O	0
Cc1cccc(CNC(=O)[C@H]2CCC[C@H]2NC(=O)c2ccncc2)c1	0
O=c1n(CC2CC2)nc2n1CCNCC2	0
Cc1ccc2nc(CO[C@H]3CN(c4ccc(C#N)cn4)C[C@H]3F)[nH]c2c1	18µM
O=C(O)CC(NC(=O)c1ccco1)c1ccccc1 (stereo not given)	0
COCCN1Cc2ccc(NCc3ccccc3)nc2C(C)(C(=O)Nc2ccn(C)n2)C1 (stereo not given)	35µM
Cc1cc(NC(=O)C2CCN(c3cc(C(F)(F)F)ncn3)CC2)ccc1Br	28µM
Cn1nccc1OCc1cn2c(=O)n(C)cc(-c3cccc(OCc4ccccc4)c3)c2n1	39.8µM
COCc1cccc(C(=O)NCCc2ccccc2)c1	0
CC(=O)Nc1ccc(S(=O)(=O)N[C@H]2CO[C@H]3[C@@H]2OC[C@@H]3Nc2nccc(C(C)(C)C)n2)cc1	0
Fc1ccc(OCc2nnc(-c3ccccc3Br)o2)c(Cl)c1	0
Cc1cc(SCC(=O)c2ccc3c(c2)OCCO3)nc2ccccc12	0
Cc1ccc(NC(=O)C2CC(=O)N(c3n[nH]c4cccc(F)c34)C2)cc1C (stereo not given)	18µM
COc1ccc(-c2noc(N(c3nc(-c4ccc(OC)c(OC)c4)no3)c3ccccc3OC)n2)cc1OC	0
COCCN1CC2(CCC1=O)CCN(c1nc(C(C)C)ccc1C#N)CC2	28µM
Cc1nn2c(c1-c1ccccc1C(C)C)N(Cc1ccc(C(=O)O)s1)CCC2	0
O=C(CNc1cccc(S(=O)(=O)N2CCCCCC2)c1)N1CCN(C(=O)c2cccs2)CC1	0
C=CCNC(=O)CCc1c(C)nn(-c2ccc(F)cc2)c1Oc1ccc(F)cc1F	0
Cc1cn2nc(C(=O)NC3CCc4ccccc43)cc2c(N2CCCC2)n1 (stereo not given)	14µM
CC1(C)C(=O)NC(=O)N1CC(=O)N[C@H](Cc1ccccn1)C1CC(O)C1 (stereo not given in full)	0
O=C1NCCCCCCN(C(=O)Cc2ccccc2)[C@@H]2CCC[C@H]12	0
Cc1nc(CN2C[C@H](C(=O)Nc3ccccc3)C[C@@H]2c2ccc(F)cc2)cs1	35µM
Cc1c(CN2CCCC(C(=O)Nc3cccc(-c4cc5ccccc5[nH]4)c3)C2)cnn1C (stereo not given)	28µM
CC1=NS(=O)(=O)N(Cc2ccccc2)C=C1C(=O)OCc1noc(-c2cccc(F)c2)n1	0
SMILES	KDM5B inh
O=C(Cn1nc2c(cc1=O)CCCCC2)Nc1ccc(C(F)(F)F)cc1	0
COc1cc(NC(=O)C2CC(=O)N(c3n[nH]c4cccc(F)c34)C2)cc(OC)c1OC (stereo not given)	0
O=C(c1ccccc1CSc1nc2ccccc2o1)N1CCCCC1	0
CC(C)NC(=S)NN=C1CCCCC1	0
COc1cc2c(cc1OC)C(C[C@H]1CN(C(=O)Nc3ccc(Cl)cc3)CC[C@H]1CC(=O)O)=NCC2	28µM
CN1CC2(CCN(C(=O)NC(C)(C)C)CC2)CC1C(=O)N1CCOCC1 (stereo not given)	0
COCCO[C@H]1C(=O)N(C2CCN(Cc3ccc(O)cc3)CC2)[C@H]1c1ccncc1	0
O=C1CCN(Cc2ccncc2)CCCC(C(=O)NCCN2CCC(N3CCCCC3)CC2)CCN1 (stereo not given)	0
Fc1ccc(CCNc2cc(Cl)nc3ccnn23)cc1	0
Cc1ocnc1C(=O)N1CCC2(CCCN(CCCc3ccccc3)C2=O)C1 (stereo not given)	0
COCCN1Cc2ccc(NCC(C)C)nc2C(C)(C(=O)NC2CC2)C1 (stereo not given)	32µM
CCCNC(=O)N1CC(Oc2cccc(-c3nc(-c4ccccc4)no3)c2)C1	0
CC(C)CCN1C(=O)CC[C@]2(C(=O)NC3CCCC3)CCCC[C@@H]12	0
COc1cccc(CN2CCC3(CC2)NCCc2c3[nH]c3ccccc23)c1	0
NC(=O)Cc1c[nH]c2ncc(-c3ccc4c(c3)OCO4)cc12	35µM
CN(C)C[C@@H]1CN(C)C[C@H]1NC(=O)c1cc(F)ccc1Cl	0
N#Cc1ccc(C(=O)N(CCc2ccccc2)Cc2cccs2)cc1	0
CC1CCCN(C(=O)c2cc3c(Cl)nc4ccccc4c3s2)C1 (stereo not given)	0
FC(F)(F)c1cccc(Nc2nc3nonc3nc2Nc2ccc(Cl)cc2)c1	0
Cc1nn(C)cc1CN(C)C(=O)CCn1nc(C(F)(F)F)c(Br)c1C	0
CCc1ccccc1NS(=O)(=O)c1c(C(=O)N2CCOCC2)c(C)n(C)c1C	0
COc1ccc(OCC(=O)Nc2ccc(-c3nc4ccc(C)cc4o3)cc2)cc1	0
CCCc1noc(-c2ccn3c(CNC(=O)C(C)Oc4ccccc4)nnc3c2)n1 (stereo not given)	25µM
CCOC(=O)C1=C(O)C(=O)N(c2ccccc2)C1c1ccc(F)cc1 (stereo not given)	0
COC(=O)CNC(=O)N1c2ccccc2CC1c1nc(C(C)C)no1 (stereo not given)	0
O=C1CCC2(CNC(=O)c3n[nH]c(=O)c4ccccc34)CCCC=C2N1 (stereo not given)	0
